Results: the supplement of paper PMC6555819

Assays:
Experiment in all cases: PBM binding z-score (relative to random genomic background probes); higher = stronger binding; sequences stand for … in GC…GCGATTGACAGCGTAGAATGAAGG
[1] = test system: FXR:RXRa (NR concentration 270 nM, RXRa partner concentration 90 nM)
Outline: (§1)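 For binding z-scores, the reference was random background probes on custom Agilent 4×180K protein-binding microarrays. These arrays were incubated 1 h with ligand-free nuclear receptor dimers in PBS pH 7.4, 2% milk, 0.02% Triton X-100, 1 mM DTT, 0.2 mg/mL BSA and 0.4 mg/ml salmon testes DNA. Fluorescence was scanned after antibody detection of each partner (one per run) and regression-normalized.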

[2] = test system: LXRa:RXRa (NR concentration 270 nM, RXRa partner concentration 90 nM)
Outline: as §1

[3] = test system: LXRa homodimer (NR concentration 270 nM)
Outline: as §1

[4] = test system: LXRb:RXRa (NR concentration 270 nM, RXRa partner concentration 90 nM)
Outline: as §1

[5] = test system: LXRb homodimer (NR concentration 270 nM)
Outline: as §1

[6] = test system: PPARa:RXRa (NR concentration 270 nM, RXRa partner concentration 90 nM)
Outline: as §1

[7] = test system: PPARg:RXRa (NR concentration 180 nM, RXRa partner concentration 90 nM)
Outline: as §1

[8] = test system: PPARg:RXRa 270nM:90nM, anti-RXR (NR concentration 270 nM, RXRa partner concentration 90 nM)
Outline: as §1

[9] = test system: PPARg:RXRa 30nM:10nM, anti-RXR (NR concentration 30 nM, RXRa partner concentration 10 nM)
Outline: as §1

[10] = test system: PPARg:RXRa 90nM:30nM, anti-RXR (NR concentration 90 nM, RXRa partner concentration 30 nM)
Outline: as §1

| Sequence | PBM binding z-score [1] | PBM binding z-score [2] | PBM binding z-score [3] | PBM binding z-score [4] | PBM binding z-score [5] | PBM binding z-score [6] | PBM binding z-score [7] | PBM binding z-score [8] | PBM binding z-score [9] | PBM binding z-score [10] |
| --- | --- | --- | --- | --- | --- | --- | --- | --- | --- | --- |
| CCTCCGAGGACAACAGGAGGTCAGAGCTGCCAGA | 1.35 | 2.3 | 2.21 | 1.51 | -0.302 | 2.02 | 0.575 | 0.211 | -0.642 | -0.107 |
| AATACAGGGTCATCGTAGGCCAGAGCACGCACAG | 7.49 | 6.27 | 2.28 | 4.72 | 1.31 | 5.79 | 6.53 | 6.08 | 3.29 | 4.98 |
| ACGGACAGGTGATGAAGGTAACTCAGGCTATCAT | 0.169 | -0.084 | -0.0768 | 0.109 | -0.152 | 0.276 | 0.712 | 0.0307 | 0.33 | 0.172 |
| GCAGACAGGTGAAACGCAGGTATCTCAGGGTGGC | -0.22 | -0.184 | -0.68 | -0.253 | -1.19 | 0.544 | 0.481 | 0.0316 | -0.675 | -0.473 |
| CCTTACGGGTCACAGACAGGTTATAGCATTTGGA | 5.55 | 4.19 | 0.611 | 3.84 | 0.0624 | 5.36 | 5.74 | 5.16 | 2.14 | 3.99 |
| CAAACTAGGTCAAAGGTCAATGTCGAGCCAACCA | 8.32 | 7.09 | 4.92 | 6.96 | 2.33 | 7.33 | 14 | 11.7 | 13.6 | 14.2 |
| TATCCTAGGTCATTCAGGGGCCAGTATAGAAAGC | 5.25 | 5.67 | 4.76 | 3.96 | 4.11 | 4.18 | 3.29 | 3.8 | 1.64 | 3.05 |
| CAAACTAGGTCACCGGAAGGGCAAAGTCCGCATG | 4.22 | 3.85 | 0.736 | 2.88 | 0.171 | 5.16 | 8.84 | 6.95 | 4.85 | 6.67 |
| CTCGAAAGGTCGGTTGAGGTGAGTCTACGGATAA | 2.75 | 1.97 | -0.215 | 1.29 | -0.179 | 2.62 | 0.161 | 1.13 | 0.171 | 0.803 |
| CGTCCAAGGTAAAAGGTCAGTGAAGAGATGACGG | 3.59 | 3.34 | 0.701 | 3.27 | -0.538 | 5.23 | 6.53 | 6.49 | 4.59 | 6.15 |
| AATACAGGGTCACTAGGCTAGAGTAGGTACGAAT | 6.21 | 5.05 | 0.889 | 3.9 | 0.775 | 5.9 | 7.63 | 6.19 | 2.53 | 5.09 |
| CCTAGCATGCCAGGGTCACTCAAGCATTTCGCTT | 2.11 | 1.85 | -0.459 | 2.23 | -0.94 | 3.15 | 0.542 | 1.23 | -0.373 | 0.276 |
| CCTCAAAGTTCAACTAAGGTAACGTAAAGCACGC | 6.89 | 6.33 | 4.64 | 4.52 | 2.85 | 5.12 | 3.17 | 4.09 | 1.44 | 2.86 |
| TCTATTAGTTGAAGGGCATCCGACGAGTCCGTTT | 0.895 | 0.85 | 0.486 | 0.661 | 0.284 | 0.934 | 0.123 | 2.03 | 3.75 | 2.78 |
| TCTGCTAGGCCAGTTGGTCAGCTAACGAGCTGCC | -3.09 | -0.955 | -1.26 | -1.27 | -0.666 | -0.606 | -1.07 | 0.229 | 0.768 | 0.446 |
| CCTCGGAGGACATCAGGAGGTCAGAGCTGCCAGA | 1.63 | 1.87 | 1.11 | 1.17 | -0.894 | 1.93 | 0.267 | 0.414 | -0.801 | -0.136 |
| AGTCAAAGTTCATATAGGTAACGTAAGATATGCT | 6.32 | 5.7 | 5.15 | 3.66 | 2.13 | 4.62 | 6.76 | 6.08 | 3.4 | 5.1 |
| GGAACGCGGGCATTCGAGTTGATAGCATGGCGAT | -0.388 | -0.465 | -0.588 | -1.04 | -1.3 | -1.13 | -0.044 | -0.711 | -0.908 | -0.624 |
| TTACCAAGGTTAAGGTCGTTGATCCCTCTGTAGA | 4.22 | 4.15 | 0.608 | 2.66 | -0.123 | 3.38 | 1.85 | 3.34 | 1.44 | 2.99 |
| TCTAGTTGGTCCAAGGTCACACACTCGAAATGCG | 3.91 | 3.59 | 1.87 | 3.54 | 0.734 | 4.18 | 4.19 | 5.58 | 4.56 | 5.7 |
| CGTCCAAGGTCTGAGAGGTCAGTGAATGCCGAGT | 1.6 | 1.76 | 0.726 | 1.58 | -0.51 | 2.29 | -0.0569 | 0.729 | -0.614 | -0.154 |
| ATCTCTAGGTAAAGTTTAGTGAAAGATCGATAGA | 0.0185 | 0.132 | -0.104 | 0.124 | 0.703 | 0.485 | 0.873 | 1.36 | 0.722 | 1.25 |
| ACAGACAGGTGACTGAAGGTAACTCAGCTGGACG | 0.0674 | 0.59 | -0.72 | -0.364 | -1.02 | 0.299 | 0.781 | 0.364 | -0.0254 | 0.262 |
